Compound activity as filed in PubChem BioAssay.
Hits are enriched below; roughly 1.2% of the tested compounds scored in any of these assays.
Vc quorum ag = quorum light induction in luxS cqsA deficient V. cholerae; 350,000 compounds, 0.16% hits; AID 588436; activation, % at 18.7 µM; V. cholerae BH1578 lux reporter, luminescence, 6 h; in the data active = activation mostly above about 9.7%, no sharp cut-off; inconclusive = no clear call, values can overlap the other calls; inactive = mostly below about 3.7%
TcdB inh = blocks C. difficile toxin B glycohydrolase activity; P18177; TcdB glycohydrolase enzymatic assay, plate reader; inhibition, % at 9.99 µM; 350,000 compounds, 0.24% hits; AID 652162; in the data active = inhibition above about 10%
BioA inh = BioA (M. tuberculosis) enzyme inhibition; 360,000 compounds, 0.096% hits; purified M. tuberculosis BioA enzyme, plate reader; AID 602481; inhibition, % at 9.99 µM; in the data active = inhibition above about 40%; inconclusive = no clear call, values can overlap the other calls
PfHsp40 yeast = restores yeast growth despite PfHsp40 toxicity | S. cerevisiae expressing PfHsp40, growth rescue, ATP luminescence | growth rescue, % at 12.5 µM | 340,000 compounds, 0.68% hits | AID 504582; in the data active = growth rescue above about 28%, passing the limit was not always enough; inconclusive = no clear call, values can overlap the other calls;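 also: yeast W303a lacking pdr1 and pdr3 grown in galactose medium; growth measured after three days at 30 °C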
VHR inh abs = DUSP3 (human) phosphatase inhibition | P51452 | recombinant VHR phosphatase, pNPP absorbance | inhibition, % at 13.3 µM | 290,000 compounds, 0.52% hits | AID 1654; in the data active = inhibition above about 50%
Target sequence (P51452 whole entry, looked up): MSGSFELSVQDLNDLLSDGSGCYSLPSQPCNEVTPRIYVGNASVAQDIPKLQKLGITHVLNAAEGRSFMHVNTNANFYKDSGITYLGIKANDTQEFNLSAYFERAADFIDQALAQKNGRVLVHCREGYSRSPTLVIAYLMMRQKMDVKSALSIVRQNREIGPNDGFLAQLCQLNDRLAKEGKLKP
Yp Topo-I inh = inhibitors of Yersinia pestis topoisomerase I | activity, % at 10 µM | Y. pestis Topo-I cleavage product accumulation, plate reader | 360,000 compounds, 0.064% hits; in the data active = activity above about 50%, passing the limit was not always enough; inconclusive = no clear call, values can overlap the other calls
Of the large screens only hits and unclear results are named; the others gave an inactive call.

O=C(Oc1coc(CSc2ncccn2)cc1=O)c1cccs1	none (no result: BioA inh)
CCCn1nnnc1NCc1c(Cl)cccc1Cl	none (no result: BioA inh)
O=c1[nH]c(=O)n(C2CCCCCC2)c(O)c1C=NC1CCN(Cc2ccccc2)CC1	Vc quorum ag 38 (no result: TcdB inh)
Cc1ccc(-c2cc(-c3cccc(F)c3)n[nH]2)c(O)c1	PfHsp40 yeast 66 (no result: TcdB inh)
COC(=O)c1nnn(CC(=O)NC(=O)Nc2cccc(Cl)c2C)c1C(=O)OC	VHR inh abs 51 (no result: BioA inh)
COC(=O)c1ccccc1NC(=O)NCc1cccnc1	none (no result: TcdB inh)
Cc1ccc([C@@H]2CC=C(C(=O)O)[C@H](c3ccc(Br)cc3)N2S(=O)(=O)c2ccccc2C)cc1	PfHsp40 yeast 318 (no result: VHR inh abs)
Cc1cccc(C(=O)OCC(=O)Nc2c(C)nn(-c3ccccc3)c2C)c1O	none (no result: BioA inh, PfHsp40 yeast, VHR inh abs)
CC(C)[C@H](NC(=O)[C@@H]1Cc2ccccc2CN1)C(=O)NC1CCCCC1	none
C/C=C1\COC(C(=O)NCc2cccc(OC)c2OC)(C(F)(F)F)C=C1C=C1CCCCC1 (stereo not drawn)	PfHsp40 yeast inconclusive (no result: VHR inh abs)
COc1ccc(NC(=O)Nc2cccc3c2O[C@H](CN(C)Cc2ccncc2)[C@@H](C)CN([C@H](C)CO)C3=O)cc1	none (no result: Vc quorum ag, PfHsp40 yeast, VHR inh abs, Yp Topo-I inh)
COc1ccc(-c2nc(CS(=O)CC(=O)NCCCN3CCCC3)c(C)o2)cc1OC (stereo not drawn)	none (no result: TcdB inh, BioA inh)
O=C(c1ccc2c(c1)OCO2)N(Cc1cccs1)C1(C(=O)NC2CCCCC2)CCCCC1	PfHsp40 yeast 68 (no result: TcdB inh, BioA inh)
N[C@@H]1CC[C@@H](CCn2cc(C3(O)CCCC3)nn2)O[C@H]1CO	none (no result: Vc quorum ag, PfHsp40 yeast, VHR inh abs, Yp Topo-I inh)
CC(C)C[C@H]1CN=C(Nc2ccccc2)N1CCCC1CCCC1	VHR inh abs 55
CC(=O)NC(Cc1cccc(F)c1)C(=O)NC1CCN(C(=O)c2cccc(C)c2)CC1 (stereo not drawn)	none (no result: BioA inh)
COc1cccc(-c2nc(CS(=O)(=O)CC(=O)NCCCN3C(C)CCCC3C)c(C)o2)c1 (stereo not drawn)	VHR inh abs 57 (no result: BioA inh)
Clc1cccc(Nc2ncnc3c2cnn3-c2ccccc2)c1	none
O=C(O)Cn1ccnc1	none (no result: TcdB inh)
Oc1c(Cl)c(Cl)c2ncccc2c1Cl	none (no result: Vc quorum ag, BioA inh, VHR inh abs)
CCn1nc(NC(C)=O)c2cc3cccc(C)c3nc21	none
O=C(O)Cn1cc2c(n1)CCCCC2	PfHsp40 yeast 30 (no result: Vc quorum ag, TcdB inh)
Cc1noc(C)c1COc1ccc(C(=O)OC(C)C(=O)Nc2ccc(N3CCOCC3)cc2)cc1 (stereo not drawn)	PfHsp40 yeast 67.1 (no result: TcdB inh)
CCN(C(=O)c1cnc(NC(C)C)cc1C(F)(F)F)c1ccc(Cl)cc1	none
CS(=O)(=O)Nc1cccc(C2=NN(C(=O)c3ccccc3)C(c3cccs3)C2)c1 (stereo not drawn)	TcdB inh 13
CC(C)CN(CC(C)C)S(=O)(=O)N1CCC(C(=O)N2CCc3ccccc3C2)CC1	none (no result: TcdB inh)
COc1ccccc1CNC(=S)Nc1cc(C)ccc1C	none (no result: BioA inh)
Oc1ccccc1-c1cc(-c2ccc3c(c2)OCCO3)n[nH]1	PfHsp40 yeast 476 (no result: TcdB inh)
Cc1cc(C(=O)OCC(=O)Nc2cc(Cl)ccc2C)c(C)o1	none (no result: VHR inh abs)
Cc1cc(Nc2cccc(Cl)c2)nc(-c2ccccc2O)n1	none (no result: VHR inh abs)
COc1ccc(OCCN2CCCC2)cc1Nc1nnc(Cl)c(Nc2ccccc2S(C)(=O)=O)n1	none (no result: TcdB inh, VHR inh abs)
O=C(N[C@@H]1CC[C@H](CC(=O)N2CCc3ccccc3C2)O[C@H]1CO)C1CCOCC1	none (no result: Vc quorum ag, PfHsp40 yeast, VHR inh abs, Yp Topo-I inh)
Cc1cc(-c2ccc(NS(=O)(=O)c3ccccc3)c(C)c2)ccc1NS(=O)(=O)c1ccccc1	TcdB inh 12 (no result: VHR inh abs)
CCCCCCCCN1[C@@H](CC(=O)OCC)c2ccc(C(F)(F)F)cc2S1(=O)=O	PfHsp40 yeast 38 (no result: VHR inh abs)
O=C(Cc1cccs1)N(Cc1cccs1)C1(C(=O)NC2CCCC2)CCCCC1	none (no result: TcdB inh)
O=C(N/N=C/c1cc2c3c(c1O)CCCN3CCC2)c1ccccc1O	PfHsp40 yeast 176 (no result: BioA inh)
Cc1c(C(=O)NCCSCc2ccc(F)cc2)cnn1-c1ccc(Cl)cc1	PfHsp40 yeast 43
COc1ccc(C(=O)/C(C#N)=N/Nc2ccc([N+](=O)[O-])cc2)cc1	VHR inh abs 71 (no result: BioA inh)
Cc1nn(C)cc1C=NCCOCc1ccccc1	VHR inh abs 52 (no result: TcdB inh, BioA inh)
Cc1cccc(NC(=O)CN(C)S(=O)(=O)c2cnc[nH]2)c1	none (no result: TcdB inh)
Cc1cc(CCNC=O)c(C)c2c1sc1ccccc12	none (no result: BioA inh, VHR inh abs)
Cn1c(SCC#N)nnc1-c1ccc2c(c1)OCO2	Vc quorum ag 17 (no result: TcdB inh)
Clc1ccc2nc(SCc3nnc(-c4ccccc4)o3)[nH]c2c1	none (no result: TcdB inh)
O=C(NCCCn1ccnc1)c1cccc(Br)c1	VHR inh abs 52.6
Fc1ccccc1-n1c(-c2ccc3ccccc3n2)n[nH]c1=S	VHR inh abs 52.9
CCOc1ccc(NC(=O)C2CCC(CNc3c(N4CCCCC4)c(=O)c3=O)CC2)cc1 (stereo not drawn)	none
Cc1ccc2oc(=O)c3cc(C(=O)NCCCN4CCC(C)CC4)sc3c2c1	none (no result: Vc quorum ag, BioA inh, PfHsp40 yeast, VHR inh abs, Yp Topo-I inh)
COc1ccccc1Nc1cc(C(=O)NCCCN2CCOCC2)c2ccccc2n1	PfHsp40 yeast 68
CCN1/C(=C\C=C\C2=[N+](CC)c3ccccc3C2(C)C)C(C)(C)c2ccccc21	PfHsp40 yeast 121 (no result: TcdB inh)
O=C(Cc1ccncc1)NCC[C@@H]1CC[C@@H](NC(=O)C2CC2)[C@H](CO)O1	none (no result: Vc quorum ag, PfHsp40 yeast, VHR inh abs, Yp Topo-I inh)
COc1ccc(N/N=C(\C#N)C(=N)N2CCOCC2)cc1	none (no result: BioA inh)
O=C(Cn1ccc2ccccc2c1=O)NCCC(=O)N1CCN(c2ccccc2)CC1	VHR inh abs 53
CCN(CC)c1ccc(/C=N/Nc2nc3ccccc3[nH]2)c(O)c1	PfHsp40 yeast 158 (no result: Vc quorum ag, TcdB inh)
CCn1nc(/C=C/c2ccccc2)nc2c(=O)n(C)c(=O)nc1-2	PfHsp40 yeast 276 (no result: BioA inh, VHR inh abs)
O=[N+]([O-])c1ccc(N2CCN(C(=S)Nc3cccc(F)c3)CC2)cc1	VHR inh abs 50
O=C(NNc1nc2cc3c(cc2s1)OCO3)c1ccccc1	none
Cc1cc(Nc2ccc(Cl)cc2)nc(-c2ccccc2O)n1	PfHsp40 yeast 72
CCCS(=O)(=O)N1CCCC(C(=O)NCCCN(CC)c2cccc(C)c2)C1 (stereo not drawn)	Vc quorum ag active (no result: TcdB inh)
Oc1c(Br)cc(Br)cc1/C=N/NC(=S)N[C@H]1CC2C=CC1C2 (stereo partly drawn)	PfHsp40 yeast 78
O=C1c2ccccc2NC(c2ccc(-c3ccccc3F)o2)N1O (stereo not drawn)	PfHsp40 yeast 119.8 (no result: VHR inh abs)
Cc1ccc(C(C[N+](=O)[O-])c2c(N)n(C)c(=O)n(C)c2=O)cc1 (stereo not drawn)	PfHsp40 yeast 364.2 (no result: BioA inh)
